# Test results reported in PubChem BioAssay.
# A number with no mark means an inactive call. No rule for the calls is given here.
# Test system: Aerobactin synthetase IucA (Klebsiella pneumoniae hvKP1)
# Experiment: IucA enzyme inhibition, primary screen, biochemical, Spectrum library (AID 1346200);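 also: 100% = wells without compound and 0% = wells lacking enzyme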
# Details: malachite green pyrophosphate, A620, at 8 µM, hits give low values
row,Compound,activity remaining [%]
1,COc1c(-c2coc3cc4c(cc3c2=O)CC(O)C(C)(C)O4)ccc2c1C=CC(C)(C)O2 (stereo unspecified),112
2,CC1(C)O[C@@H]2CC3C4CCC5=CC(=O)CCC5(C)C4(F)C(O)CC3(C)[C@]2(C(=O)CCl)O1 (stereo partly specified),93.6
3,CCCCCCCCCCCCC[N+](C)(C)Cc1ccccc1,104
4,Nc1ccc(C(=O)O)c(O)c1 (tested in a mixture with another compound),86.3
5,Cc1c(NC(=O)c2cccnc2)c(=O)n(-c2ccccc2)n1C,85.4
6,C=CC1=C(C(=O)O)N2C(=O)[C@@H](NC(=O)/C(=N\O)c3csc(N)n3)[C@H]2SC1 (stereo in doubt),103
7,O=C(O)COCCN1CCN(C(c2ccccc2)c2ccc(Cl)cc2)CC1 (stereo unspecified),116
8,Cn1c([N+](=O)[O-])cnc1COC(N)=O,104
9,COc1cc(C(=O)NCc2ccc(OCCN(C)C)cc2)cc(OC)c1OC,114
10,COC1=CC(=O)C[C@@H](C)[C@]12Oc1c(Cl)c(OC)cc(OC)c1C2=O,115
11,OCc1ccccc1O,115
12,OCC(S)CS (stereo unspecified),91.4
13,C=C1[C@H]2CC[C@@]3(C)[C@H](c4ccoc4)OC(=O)C[C@]13O[C@H]1C[C@H](O)C(C)(C)[C@H](CC(=O)OC)[C@]12C,107
14,CC(=O)O[C@H]1CC[C@@]2(C)C(C[C@@H](OC(C)=O)[C@]3(C)C2CC[C@@]2(C)[C@H](c4ccoc4)OC(=O)[C@H]4O[C@]423)C1(C)C (stereo partly specified),82.9
15,CC1OC(O[C@H]2/C=C/C=C/C=C/C=C/C=C/C=C/C=C/[C@H](C)[C@@H](O)[C@@H](C)[C@H](C)OC(=O)CC(O)CC(O)CCC(O)C(O)CC(O)CC3(O)C[C@H](O)C(C(=O)O)C(C2)O3)C(O)[C@H](N)C1O (stereo partly specified),89.3
16,CCOc1ccc(C(=O)c2ccc(O)c(O)c2O)cc1,110
17,CC(C)=CCC[C@](C)(O)C1CC=C(C)CC1 (stereo partly specified),118
18,CCS(=O)(=O)CCn1c([N+](=O)[O-])cnc1C,124
19,COc1ccc(CN(CCN(C)C)c2ncccn2)cc1,120
20,C=C1CCC2C(CC2(C)C)C(=C)CC/C1=N/O (stereo unspecified),105
21,COc1cc(O)c(C(=O)/C=C/c2ccccc2)c(OC)c1,119
22,CC(=O)O[C@@H]1CC2C(C)(C)C(=O)[C@@H]3O[C@@H]3[C@]2(C)C2CC[C@]3(C)C(=CC(=O)O[C@H]3c3ccoc3)[C@@]21C (stereo partly specified),99.4
23,CC(=O)NCCCS(=O)(=O)O,103
24,S=c1[nH]c2ccccc2s1,99.3
25,CC(=O)Oc1cc(C)c2c(c1C=O)Oc1c(c(C)c(OC(C)=O)c3c1C(OC(C)=O)OC3=O)OC2=O (stereo unspecified),106
26,CC(C)c1ccc2c(c1)CCC1C(C)(C(N)=O)CCCC21C (stereo unspecified),103
